Laboratory results reported in PubChem BioAssay AID1259418 (Broad Institute, 2018).
Screen size: about 3,400 compounds; about 840 (25%) were called active. Roughly 11% stayed inconclusive and do not appear here. These entries were drawn from the full list. Results with a measured potency or affinity are listed apart. Values without a mark were called inactive.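 The calls were made as follows: active = fitted half-maximal concentration of signal decrease at or below twice the sample's top tested concentration; inconclusive = flat curve between -70 and -30 percent, or poor fit; inactive = flat within 30 percent, signal rise, or potency above limit.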

Assay: T. gondii growth inhibition with IFN-gamma, dose response, cell-based, ME49Luc, HeLa, luciferase, 72 h (AID 1259418)
Settings: T. gondii ME49Luc in IFN-y HeLa, stronger effect = lower value, -100% = high-dose IFN-γ control wells; at 19.5 µM unless noted

Row | Compound | max activity
1 | O=C(NCc1ccc(F)cc1)Nc1ccc(-c2nc(-c3ccccc3)co2)cc1 | 16.3% [at 1.35 µM]
2 | COc1cccc(C(=O)N2CCC(C(=O)NCCc3csc(-c4ccccc4)n3)CC2)c1 | -23.1%
3 | CCOC(=O)C1CCN(C(=O)c2ccc(-c3csc(C4CC4)n3)cc2)CC1 | 40.1%
4 | COc1ccc(C(=O)N2CCC(C(=O)NCCc3csc(-c4ccccc4)n3)CC2)cc1 | 12.2% [at 0.16 µM]
5 | COc1ccc(-c2nc(N3CCN(c4cccc(C)c4)C(C)C3)c3ccccc3n2)cc1 (stereo not given) | 60.7%
6 | Cc1ccc(-c2nc(Cn3nnc(-c4nc(-c5ccc(C(F)(F)F)cc5)no4)c3C)c(C)o2)cc1 | 11.8% [at 0.35 µM]
7 | CCc1nc(OCC(=O)Nc2ccccc2C)c2ccccc2n1 | 13% [at 0.16 µM]
8 | O=C(CCC1N=C2c3ccccc3N=C(SCc3ccccc3Cl)N2C1=O)NCc1ccco1 (stereo not given) | 35.4% [at 10 µM]
9 | CCOC(=O)c1ccc(NC(=O)Nc2ccc(-c3nc(-c4ccc(C)cc4C)co3)cc2)cc1 | 15.1% [at 0.16 µM]
10 | CCOc1ccc(NC(=O)Nc2ccc(-c3nc(-c4ccccc4)co3)cc2)cc1 | 55.1%
11 | COc1ccc2c(c1)NC1(CCN(C(=O)c3ccc(Br)o3)CC1)c1cccn1-2 | 8.21% [at 0.35 µM]
12 | CC(C)(C)NC1=NCCNC12CCN(S(=O)(=O)c1ccc3c(c1)CCCC3)CC2 | -19.2% [at 0.35 µM]
13 | COc1ccc(NC(=O)Nc2ccc(-c3nc(-c4ccccc4)co3)cc2)c(OC)c1 | 53.6% [at 10 µM]
14 | O=C(CC(F)(F)F)N1C[C@@H]2[C@H](c3ccccc31)[C@H](CO)N2CC1CCOCC1 | 54.6%
15 | Cc1oc(-c2ccccc2Cl)nc1Cn1c(=O)c2cccnc2n(-c2ccccc2)c1=O | 6.15% [at 5 µM]
16 | Cc1ccc(Cl)cc1N1CCN(C(=O)CC2Nc3c4ccccc4nc(=S)n3C2=O)CC1 (stereo not given) | 25.8% [at 0.35 µM]
17 | COc1ccccc1CNC(=O)CCC1Nc2c3ccccc3nc(=S)n2C1=O (stereo not given) | 15% [at 2.6 µM]
18 | Cc1ccc(C)c(N2CCN(C(=O)CC3Nc4c5ccccc5nc(=S)n4C3=O)CC2)c1 (stereo not given) | 190% [at 10 µM]
19 | COc1cccc(N2CCN(C(=O)CC3Nc4c5ccccc5nc(=S)n4C3=O)CC2)c1 (stereo not given) | 50.6%
20 | O=C(CCC1Nc2c3ccccc3nc(=S)n2C1=O)N1CCN(c2ccccc2F)CC1 (stereo not given) | 35.9%
21 | O=C(CC1Nc2c3ccccc3nc(=S)n2C1=O)N1CCN(c2cccc(C(F)(F)F)c2)CC1 (stereo not given) | 105%
22 | Cc1cccc(-c2nc(Cn3nnc(-c4nc(-c5ccc(OC(F)(F)F)cc5)no4)c3C)c(C)o2)c1 | -4.39% [at 0.35 µM]
23 | Cc1oc(-c2cccc(Cl)c2)nc1CSc1nc2c(c(=O)[nH]1)CN(Cc1ccccc1)CC2 | 20.2% [at 0.35 µM]
24 | CCCc1cc(C2CCCN2C(=O)c2cc(C(F)(F)F)nn2C)no1 (stereo not given) | 13.3% [at 0.16 µM]
25 | COc1ccc(CNc2nc(SCc3ccccc3F)nc3ccccc23)cc1 | 8.85% [at 0.68 µM]

Row | Compound | max activity
26 | Fc1ccccc1CSc1nc(NCc2ccco2)c2ccccc2n1 | 15% [at 2.6 µM]
27 | Clc1ccccc1CSc1nc(NCCc2ccccc2)c2ccccc2n1 | 13.2% [at 5 µM]
28 | Clc1ccc(CNc2nc(SCc3ccccc3Cl)nc3ccccc23)cc1 | -19% [at 10 µM]
29 | Cc1nc(N2CCOCC2)nc2c1CCN(C(=O)C1CC1)CC2 | 58.7%
30 | Clc1ccc(-n2ncc3c(NC4CCCCCCCCCCC4)ncnc32)cc1 | -21.9% [at 10 µM]
31 | COC(=O)CC(=O)Nc1ccc(-c2nc(-c3ccc(C)cc3C)co2)cc1 | 87.6%
32 | COc1ccccc1NC(=O)Nc1ccc(-c2nc(-c3ccc(C)cc3)co2)cc1 | -11.4% [at 0.35 µM]
33 | Cc1ccccc1C(=O)Nc1ccc(-c2nc(-c3ccccc3)co2)cc1 | 95.8% [at 10 µM]
34 | COc1cc(C(=O)Nc2ccc(-c3nc(-c4ccccc4)co3)cc2)cc(OC)c1OC | -19.1% [at 0.16 µM]
35 | Cc1ccc(-c2coc(-c3ccc(NC(=O)c4ccccc4C)cc3)n2)cc1 | 104%
36 | Cc1cc(C)c2c(=O)n(Cc3nc(-c4ccccc4Cl)oc3C)c(=O)n(-c3ccccc3)c2n1 | -23.7% [at 10 µM]
37 | Cc1ccc(-c2coc(-c3ccc(NC(=O)Nc4cccc(F)c4)cc3)n2)cc1 | -17.7% [at 0.35 µM]
38 | Cc1ccc(S(=O)(=O)Nc2ccc(-c3nc(-c4ccc(C)c(C)c4)co3)cc2)cc1 | 33.8% [at 10 µM]
39 | Cc1oc(-c2cccc(Cl)c2)nc1Cn1nnc(-c2nc(-c3cccnc3)no2)c1C | 8.12% [at 10 µM]
40 | C/C=C/c1ccc(C2[C@H]3CNC[C@@H]2N3Cc2cc(F)ccc2F)cc1 (stereo not given in full) | 24.5% [at 10 µM]
41 | COCCCN=C(Nc1ccc(C(=O)O)cc1)N1CCN(c2ncnc3ccccc23)CC1 | 14.9%
42 | Cc1ccc(-n2ncc3c(NCCCN4CCCC4=O)ncnc32)c(C)c1 | 50%
43 | Clc1ccc(-n2ncc3c(NCCc4ccccc4)ncnc32)cc1 | 36%
44 | Clc1cccc(CNc2ncnc3c2cnn3-c2ccccc2)c1 | 95.5% [at 10 µM]
45 | Cc1cccc(Nc2ncnc3c2cnn3-c2ccc(C)cc2C)c1 | -13.4% [at 10 µM]
46 | COc1ccc(CCNc2ncnc3c2cnn3-c2cccc(C)c2)cc1OC | 11.8% [at 1.35 µM]
47 | Cc1cccc(-n2ncc3c(NCCCn4ccnc4)ncnc32)c1 | 38.7% [at 5 µM]
48 | C=CCNc1ncnc2c1cnn2-c1ccc(C)cc1C | 27.6% [at 5 µM]
49 | Cc1cccc(-n2ncc3c(NCCc4ccccc4)ncnc32)c1 | -21.4% [at 0.35 µM]
50 | CCc1ccccc1Nc1ncnc2c1cnn2-c1cccc(C)c1 | 24.1% [at 10 µM]

Row | Compound | max activity
51 | COC(=O)CC(=O)Nc1ccc(-c2nc(-c3ccccc3)co2)cc1 | 102%
52 | COc1ccc(NC(=O)Nc2ccc(-c3nc(-c4ccccc4)co3)cc2)cc1Cl | 10%
53 | NC(=O)CN1CCOCCOCCN(CC(N)=O)CCOCC1 | 36.3% [at 10 µM]
54 | COc1ccc(-c2nc3c(s2)CN(C(=O)Nc2ccccc2C)CC3)cc1OC | -11.5% [at 0.35 µM]
55 | C/C=C/c1ccc(C2[C@H]3CNC[C@@H]2N3Cc2ccc3c(c2)OCO3)cc1 (stereo not given in full) | 24%
56 | Cc1ccc(S(=O)(=O)N2[C@@H]3CNC[C@H]2C3c2ccc(/C=C/c3ccccc3)cc2)cc1 (stereo not given in full) | 32.9% [at 10 µM]
57 | O=C(CCC1Nc2c3ccccc3nc(=S)n2C1=O)NC1CC1 (stereo not given) | -17.9% [at 1.35 µM]
58 | C/C=C/c1ccc([C@H]2[C@@H](C#N)N(C(=O)NC3CCCCC3)[C@H]2CO)cc1 | -14% [at 2.35 µM]
59 | COc1cccc(-c2ccc(C3[C@H]4CNC[C@@H]3N4C(=O)NC3CCCCC3)cc2)c1 (stereo not given in full) | 32.8% [at 10 µM]
60 | COc1ccc(N2CCN(c3nc(-c4ccc(Cl)cc4)nc4ccccc34)CC2)cc1 | 25.6%
61 | CCOC(=O)C1CCN(C(=O)c2ccc(-c3csc(CC)n3)cc2)CC1 | 201% [at 10 µM]
62 | COc1cccc(-c2ccc(C3[C@H]4CNC[C@@H]3N4CC3CCCCC3)cc2)c1 (stereo not given in full) | 25.6% [at 10 µM]
63 | C/C=C/c1ccc(C2[C@H]3CNC[C@@H]2N3S(=O)(=O)c2ccccc2C)cc1 (stereo not given in full) | 50.4%
64 | Cn1cnc(S(=O)(=O)N2C[C@@H]3N[C@H](C2)C3c2ccc(-c3ccccc3F)cc2)c1 (stereo not given in full) | 25.3% [at 10 µM]
65 | N#Cc1ccc(-c2ccc(C3[C@@H]4CN(S(=O)(=O)c5ccc(F)cc5)C[C@H]3N4)cc2)cc1 (stereo not given in full) | 13.9%
66 | CCOc1ccc(-c2nc3c(s2)CN(S(=O)(=O)Cc2ccccc2)CC3)cc1 | -19.9% [at 0.16 µM]
67 | COc1ccccc1-c1ccc(C2[C@H]3CNC[C@@H]2N3S(=O)(=O)c2ccc(F)cc2)cc1 (stereo not given in full) | 43.5%
68 | NC(=O)C1(N2CCCCC2)CCN(c2ncc(NC(=O)c3ccc(Cl)cc3)cc2C(=O)O)CC1 | -11.3% [at 10 µM]
69 | Cc1ccc(-c2nc(CSc3nc4c(c(=O)[nH]3)CN(C(C)C)CC4)c(C)o2)cc1 | -15.7%
70 | Cc1ccc(C)c(-c2coc(-c3ccc(NC(=O)Nc4ccc(F)cc4F)cc3)n2)c1 | -11.8% [at 2.6 µM]
71 | COc1ccc(CNC(=O)CC2Nc3c4ccccc4nc(=S)n3C2=O)cc1 (stereo not given) | 22.9% [at 0.16 µM]
72 | CCc1ccc(-c2noc(-c3nnn(Cc4nc(-c5ccc(OC)cc5)oc4C)c3C)n2)cc1 | -11.2% [at 1.35 µM]
73 | CCc1nc(OCC(=O)Nc2c(C)cccc2C)c2ccccc2n1 | 19.2% [at 0.35 µM]
74 | Cc1ccc(C2=NC3(CCN(CC(=O)Nc4cccc(C)c4)CC3)NC2=O)cc1 | -9.18% [at 5 µM]
75 | CCOc1cccc(-c2noc(-c3nnn(Cc4nc(-c5ccccc5OC)oc4C)c3C)n2)c1 | 5.65% [at 0.35 µM]
